Records with an inconclusive call do not appear. Activity calls are given as the source filed them. How the source made its calls: active means hit-call score of the fitted dose curve at least 0.9, where 1 is the maximum; inconclusive means response in the unintended direction; inactive means score below 0.9.
Key:
[1] = ACEA_AR_agonist_AUC_viability: ACEA Biosciences xCELLigence Real-Time Cell Analysis on Androgen Receptor Agonism for Viability (AID 2283775);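 on AC50: viability read 80 hours after compound addition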
How it was run: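 Viability endpoint from xCELLigence impedance in 22Rv1 prostate cells at 80 h. Eight-point series, 100 uM maximum final.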

[2] = ACEA_AR_antagonist_AUC_viability: ACEA Biosciences xCELLigence Real-Time Cell Analysis on Androgen Receptor Antagonism for Viability (AID 2283776);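 further: 22Rv1 human prostate cancer cells growing on impedance electrode plates; area under impedance growth curve at 80 h after dosing as viability; hits lower the growth signal relative to DMSO meaning cytotoxicity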
How it was run: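 Viability endpoint from label-free cell-index monitoring: 22Rv1 cultures treated with an eight-point 1:4 dilution series starting at 100 uM final, AUC at 80 h fitted against DMSO.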

[3] = STM_H9_NormalizedViability: Cytotoxicity Assessment at 120 hours in the Stemina devTOX quickPredict H9 human embryonic stem cell (hESC)-based Assay (AID 2283784)
How it was run: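 CellTiter-Fluor RFU, background-subtracted, expressed relative to 0.1% DMSO neutral control by plate. Pluripotent H9 cells; treatment with daily re-dosing. Plates carried 1uM methotrexate (positive) and 5 nM methotrexate (negative) references.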

AR (gene 367) [4] = molecular target: AR (gene 367) (UniProt P10275); assay: ACEA_AR_antagonist_80hr: ACEA Biosciences xCELLigence Real-Time Cell Analysis on Androgen Receptor Antagonism for Proliferation (AID 2283787);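 further: 22Rv1 human prostate cancer cells with growth followed by electrical impedance; hits lower the impedance growth signal relative to DMSO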
AR (gene 367), sequence (P10275 whole entry, looked up): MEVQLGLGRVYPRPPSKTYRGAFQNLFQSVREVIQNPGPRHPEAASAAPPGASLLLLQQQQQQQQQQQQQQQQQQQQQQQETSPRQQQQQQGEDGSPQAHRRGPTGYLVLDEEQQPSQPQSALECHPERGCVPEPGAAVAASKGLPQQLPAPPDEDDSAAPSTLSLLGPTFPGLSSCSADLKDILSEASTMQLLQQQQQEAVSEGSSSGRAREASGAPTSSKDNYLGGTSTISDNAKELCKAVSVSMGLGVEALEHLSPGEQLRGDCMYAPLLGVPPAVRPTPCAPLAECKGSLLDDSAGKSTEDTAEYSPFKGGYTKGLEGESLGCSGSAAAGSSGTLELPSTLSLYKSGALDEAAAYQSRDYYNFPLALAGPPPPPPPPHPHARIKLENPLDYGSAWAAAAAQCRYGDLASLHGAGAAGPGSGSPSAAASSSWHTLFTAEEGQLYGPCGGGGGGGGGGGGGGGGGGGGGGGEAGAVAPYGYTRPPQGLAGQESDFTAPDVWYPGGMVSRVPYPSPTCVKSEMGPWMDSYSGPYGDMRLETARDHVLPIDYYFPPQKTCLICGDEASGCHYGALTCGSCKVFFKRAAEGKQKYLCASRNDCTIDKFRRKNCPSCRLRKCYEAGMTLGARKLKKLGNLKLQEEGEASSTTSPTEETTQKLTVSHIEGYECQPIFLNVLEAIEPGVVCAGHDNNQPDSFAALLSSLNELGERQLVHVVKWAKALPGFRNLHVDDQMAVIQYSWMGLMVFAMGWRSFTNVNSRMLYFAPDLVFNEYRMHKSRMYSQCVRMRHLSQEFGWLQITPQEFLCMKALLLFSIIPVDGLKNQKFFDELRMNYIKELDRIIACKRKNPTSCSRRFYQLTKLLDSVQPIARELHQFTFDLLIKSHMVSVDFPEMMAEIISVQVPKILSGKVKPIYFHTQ
How it was run: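 Measures real-time proliferation of 22Rv1 prostate cancer cells by electrode impedance at 80 hours after dosing. Test articles ran at eight concentrations (1:4 steps, top 100 uM final) in biological duplicate.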

[5] = ACEA_ER_AUC_viability: ACEA Biosciences xCELLigence Real-Time Cell Analysis on Estrogen Receptor Agonism for Viability (AID 2283782);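 further: hit means loss of impedance signal meaning reduced cell growth or viability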
How it was run: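 Read-out: real-time electrical impedance (RT-CES) area under curve, loss of signal taken as reduced viability, normalized to DMSO baseline. T-47D cells, charcoal-stripped serum medium, compounds up to 100 uM final, continuous exposure, 80 h.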

AR (gene 367) [6] = molecular target: AR (gene 367) (UniProt P10275); assay: ACEA_AR_agonist_80hr: ACEA Biosciences xCELLigence Real-Time Cell Analysis on Androgen Receptor Agonism for Proliferation (AID 2283783);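 further: hits increase impedance growth signal above DMSO baseline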
How it was run: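 Impedance (RT-CES) growth signal at 80 h post-dose; 22Rv1 cells, 8-pt 1:4 series, top 100 uM final, DMSO ≤0.5%; duplicate plates; gain-of-signal fit relative to DMSO baseline.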

CCCCCCCCCC[N+](C)(C)[O-]
outcome [1]: inactive | outcome [2]: inactive | outcome [3]: inactive | outcome (AR (gene 367) [4]): inactive

CC(=O)O
outcome [2]: inactive

O=[Si]=O
outcome [2]: inactive

NCCOCCOCCN
outcome [1]: inactive | outcome [2]: inactive | outcome (AR (gene 367) [4]): inactive

CCCCC(CC)COP(=O)(OCC(CC)CCCC)OCC(CC)CCCC (stereo not drawn)
AC50 [2]: 16.8 µM (active)

CCCC[C@H]1CN(CC2CCOCC2)C(=O)OC12CCN(C1(C)CCN(C(=O)c3c(C)ncnc3C)CC1)CC2
outcome [2]: inactive

Cc1occc(=O)c1O
outcome [2]: inactive

COc1ccc(C(=O)Nc2nc3ccccc3c(NCc3ccccc3)c2C#N)cc1
AC50 [2]: 23.5 µM (active) | outcome [5]: inactive

CCCCc1nc2cccnc2n1Cc1ccc(-c2ccccc2-c2nnn[nH]2)cc1
AC50 [2]: 50 µM (active)

CC(C)c1cccc(C(C)C)c1
outcome [2]: inactive | outcome [5]: inactive

CC1(C)C(=O)NC(=O)N1CO
outcome [2]: inactive | outcome [5]: inactive

CN(C)CCCN1c2ccccc2Sc2ccc(Cl)cc21
AC50 [1]: 22.2 µM (active) | AC50 [5]: 13.1 µM (active) | AC50 [3]: 3.22 µM (active)

CCCCC(CC)CO (stereo not drawn)
outcome [2]: inactive

CO[C@@H]1COCC[C@@H]1N[C@@H]1CC[C@@](C(=O)N2CCc3ncc(C(F)(F)F)cc3C2)(C(C)C)C1
outcome [2]: inactive | AC50 [5]: 21.3 µM (active)

Oc1ccccc1O
AC50 [2]: 28.9 µM (active) | AC50 [5]: 90.5 µM (active)

C/C=C/C=C/C(=O)O
outcome [2]: inactive | outcome [5]: inactive

CC(=O)S[C@H](C(=O)N[C@H]1Cc2ccccc2[C@H]2CCC[C@@H](C(=O)O)N2C1=O)C(C)C
outcome [2]: inactive | outcome [5]: inactive

O=C(O)c1[nH]n(-c2ccc(S(=O)(=O)O)cc2)c(=O)c1N=Nc1ccc(S(=O)(=O)O)cc1
outcome [2]: inactive

CCCCCCC(CCCCCCCCCCC(=O)OCC(COC(C)=O)OC(C)=O)OC(C)=O (stereo not drawn)
outcome [2]: inactive

Oc1ccc(O)cc1
AC50 [2]: 50 µM (active) | AC50 [5]: 11.3 µM (active)

O=C(O)CC(O)(CC(=O)O)C(=O)O
outcome [2]: inactive | outcome [5]: inactive

O=NO
outcome [2]: inactive | outcome [5]: inactive

CN(C)C(=O)NC1(c2ccccc2)CCN(CC[C@@]2(c3ccc(F)c(F)c3)CN(C(=O)c3ccccc3)CCO2)CC1
outcome [2]: inactive | AC50 [5]: 25.4 µM (active)

Cc1ccc(-c2cc(C(F)(F)F)nn2-c2ccc(S(N)(=O)=O)cc2)cc1
AC50 [2]: 15.9 µM (active) | AC50 [5]: 90.7 µM (active) | AC50 (AR (gene 367) [4]): 12.7 µM (active)

Cc1cc(Cc2ccc(N)c(C)c2)ccc1N
outcome [2]: inactive | outcome [3]: inactive

Cc1ccc(C(C)(C)C)c(O)c1
outcome [2]: inactive | AC50 [5]: 75.6 µM (active)

S=c1[nH]c2ccccc2s1
outcome [2]: inactive | AC50 [5]: 91.9 µM (active)

O=C1CCCCC1
outcome [2]: inactive | outcome [5]: inactive | outcome (AR (gene 367) [4]): inactive

C=CCc1ccc(OC)c(OC)c1
outcome [5]: inactive

NC1CCCCC1
outcome [2]: inactive | outcome [5]: inactive

CC(=O)[C@@]1(O)CC[C@H]2[C@@H]3CCC4=CC(=O)CC[C@]4(C)[C@H]3CC[C@@]21C
outcome [2]: inactive | outcome [3]: inactive

OCC(CO)n1cnc(-c2ccc(F)cc2)c1-c1ccnc(Oc2ccccc2)n1
AC50 [2]: 21.1 µM (active) | outcome [5]: inactive

O=C(Oc1ccccc1)c1cccc(C(=O)Oc2ccccc2)c1
outcome [2]: inactive | outcome (AR (gene 367) [6]): inactive | outcome [3]: inactive | outcome (AR (gene 367) [4]): inactive

Nc1nc(=S)c2[nH]cnc2[nH]1
AC50 [2]: 0.212 µM (active) | AC50 [5]: 0.237 µM (active) | outcome (AR (gene 367) [6]): inactive | AC50 [3]: 3.32 µM (active) | AC50 (AR (gene 367) [4]): 0.198 µM (active)

CCc1nc(N)nc(N)c1-c1ccc(Cl)cc1
AC50 [2]: 50 µM (active) | AC50 [3]: 33.9 µM (active)

O=C1c2c(O)cccc2Cc2cccc(O)c21
outcome [2]: inactive | outcome [5]: inactive

O=C(NS(=O)(=O)/C=C/c1cccs1)c1ccc(F)cc1Br
AC50 [2]: 3.42 µM (active) | AC50 (AR (gene 367) [4]): 3.96 µM (active)

O=C(O)CN(CC(=O)O)CC(=O)O
outcome [2]: inactive | outcome [5]: inactive

CCCCCCCCCCCCCCOS(=O)(=O)O
AC50 [2]: 42.3 µM (active) | AC50 [5]: 74.5 µM (active)

CC(=O)OC1CC(C)OC(C)O1 (stereo not drawn)
outcome [5]: inactive

CCCCCCCC(=O)OC
outcome [2]: inactive | outcome [5]: inactive

O=C(O)c1cccnc1
outcome [2]: inactive | outcome [5]: inactive | outcome [3]: inactive

O=C(N[C@@H](c1ccccc1)[C@@H]1CCCCN1)c1cccc(C(F)(F)F)c1Cl
AC50 [2]: 39.5 µM (active) | AC50 [5]: 15.3 µM (active)

NC(=Nc1ccccc1)Nc1ccccc1
outcome [2]: inactive | AC50 [5]: 1.79 µM (active) | outcome [3]: inactive

N[C@@H](Cc1c[nH]c2ccccc12)C(=O)O
AC50 [2]: 9.92 µM (active) | outcome [5]: inactive | outcome [3]: inactive

O=C1OC(c2ccc(O)cc2)(c2ccc(O)cc2)c2ccccc21
AC50 [2]: 19.8 µM (active) | AC50 [5]: 92 µM (active) | outcome (AR (gene 367) [6]): inactive | outcome [3]: inactive | AC50 (AR (gene 367) [4]): 20.6 µM (active)

CN(C)C(=O)NC1(c2ccccc2)CCN(CCC[C@]2(c3ccc(Cl)c(Cl)c3)CCCN(C(=O)c3ccccc3)C2)CC1
AC50 [2]: 16.7 µM (active) | AC50 [5]: 14.6 µM (active)

CC(N)=O
outcome [2]: inactive | outcome [5]: inactive

CC(COCC(C)OC(=O)c1ccccc1)OC(=O)c1ccccc1 (stereo not drawn)
outcome [2]: inactive | outcome [3]: inactive

COC(=O)CCC(=O)OC
outcome [2]: inactive | outcome [5]: inactive

C#CC(O)C(CC)CCCC (stereo not drawn)
outcome [2]: inactive | outcome (AR (gene 367) [6]): inactive

Source: PubChem BioAssay (EPA / NIEHS)
